24 molecules from the supplement of paper PMC10037445 can be followed below.

± gives the standard deviation of the averaged measurements. Whole data set: some 2,900 compounds, median “NF-kB SEAP reporter activity, fold change vs agonist alone” near 0.99, cut for the highest 2% near 2.6. The sample as a whole holds a higher share of the highest values than the screen did.

The subject of assay [1] is RAW-Dual. Put plainly: NF-kB SEAP reporter activity, fold change vs agonist alone; cytotoxicity flag (confluency mask): not cytotoxic; higher = enhanced NF-kB activity. The procedure, abridged: (§1)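 Reporter activity is given as fold change relative to agonist-alone wells. To measure it, 50 nL of library stock was pin-tooled onto RAW-Dual macrophages (50,000 cells/well, DMEM, 384-well plates), a PRR agonist followed 1 h later, and cells stayed at 37 °C, 5% CO2. Twenty hours on, supernatant was assayed for IRF (QuantiLuc luminescence) and NF-κB (QuantiBlue, 620 nm absorbance), and wells under 70% of agonist-control IncuCyte confluency in both mask sets were marked cytotoxic.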

In assay [2] the test system is RAW-Dual. Put plainly: NF-kB SEAP reporter activity, fold change vs agonist alone; higher = enhanced NF-kB activity. Particulars: library stock concentration (final ~1000-fold dilution): 10 mM, cytotoxicity flag (confluency mask): not cytotoxic. In short, it runs like this:
as §1

Where [3] appears, read: agonist: ODN 1826 (TLR9) 0.5 ug/mL.
The mark [4] stands for this setting: agonist: Pam2CSK4 (TLR2/6) 0.1 ug/mL.
Setting [5] is: agonist: Pam3CSK4 (TLR2/1) 0.1 ug/mL.

For the molecule `Cc1nc2ccc(CN(C)c3ccc(C(=O)NC(CCC(=O)O)C(=O)O)s3)cc2c(=O)[nH]1` (configuration not stated) (library stock concentration (final ~1000-fold dilution): 10 mM), the “NF-kB SEAP reporter activity” value worked out at 1.56 with RAW-Dual [1] (agonist: LPS (TLR4) 0.1 ug/mL), 1.93 in the assay with RAW-Dual [1] (setting [3]), 1.31 in the assay on RAW-Dual [1] (setting [4]) and 1.7 with RAW-Dual [1] (setting [5]).

In the case of `Cc1nc2ccc(CN(C)c3ccc(C(=O)NC(CCC(=O)O)C(=O)O)s3)cc2c(=O)[nH]1` (configuration not stated), the “NF-kB SEAP reporter activity” value in the assay on RAW-Dual [2] (agonist: Imiquimod (TLR7) […]) was determined as 1.78; in the assay on RAW-Dual [2] (agonist: MPLA (TLR4) […]), 1.45.

Take `CNc1ccc([N+](=O)[O-])cc1-n1cnc(-c2ccc(C(F)(F)F)cc2)c1`: the figures for the “NF-kB SEAP reporter activity” value in the assay on RAW-Dual [2] (agonist: Imiquimod (TLR7) […]) and in the assay with RAW-Dual [2] (agonist: MPLA (TLR4) […]) were 1.24 and 2.01, respectively.

With `CNc1ccc([N+](=O)[O-])cc1-n1cnc(-c2ccc(C(F)(F)F)cc2)c1` (library stock concentration (final ~1000-fold dilution): 10 mM), the “NF-kB SEAP reporter activity” value was 4.5 in the assay with RAW-Dual [1] (agonist: LPS (TLR4) 0.1 ug/mL), 1.91 in the assay with RAW-Dual [1] (setting [3]), 0.926 with RAW-Dual [1] (setting [4]) and 1.08 in the assay with RAW-Dual [1] (setting [5]).

`O=C(Cc1ccccc1)Nc1nnc(NC2CCN(c3nnc(NC(=O)Cc4ccccc4)s3)CC2)s1`: the “NF-kB SEAP reporter activity” value in the assay on RAW-Dual [2] (agonist: Imiquimod (TLR7) […]) was 0.998; in the assay on RAW-Dual [2] (agonist: MPLA (TLR4) […]) it was 1.26.

For `O=C(Cc1ccccc1)Nc1nnc(NC2CCN(c3nnc(NC(=O)Cc4ccccc4)s3)CC2)s1` (library stock concentration (final ~1000-fold dilution): 10 mM), the “NF-kB SEAP reporter activity” value in the assay on RAW-Dual [1] (agonist: LPS (TLR4) 0.1 ug/mL) stood at 1.41; in the assay on RAW-Dual [1] (setting [3]) it was 0.773; with RAW-Dual [1] (setting [4]), 0.514; with RAW-Dual [1] (setting [5]), 0.64.

For the molecule `COc1ccc(C2CC(=O)c3c(O)cc(O)cc3O2)cc1O` (configuration not stated), the “NF-kB SEAP reporter activity” value in the assay on RAW-Dual [2] (agonist: Imiquimod (TLR7) […]) is 1.28; in the assay on RAW-Dual [2] (agonist: MPLA (TLR4) […]), 1.11.

Regarding `COc1ccc(C2CC(=O)c3c(O)cc(O)cc3O2)cc1O` (configuration not stated) (library stock concentration (final ~1000-fold dilution): 10 mM), the “NF-kB SEAP reporter activity” value with RAW-Dual [1] (agonist: LPS (TLR4) 0.1 ug/mL) was found to be 1.12; with RAW-Dual [1] (setting [3]) it was 1.2; with RAW-Dual [1] (setting [4]), 1.26; with RAW-Dual [1] (setting [5]), 1.33.

With `O=C(O)CCN1C(=O)/C(=C2/C(=O)Nc3ccc(Cl)cc32)SC1=S`, the “NF-kB SEAP reporter activity” value with RAW-Dual [2] (agonist: Imiquimod (TLR7) […]) is 0.954; with RAW-Dual [2] (agonist: MPLA (TLR4) […]), 1.18.

Turning to `O=C(O)CCN1C(=O)/C(=C2/C(=O)Nc3ccc(Cl)cc32)SC1=S` (library stock concentration (final ~1000-fold dilution): 10 mM), the “NF-kB SEAP reporter activity” value in the assay on RAW-Dual [1] (agonist: LPS (TLR4) 0.1 ug/mL) came out at 1.86; in the assay with RAW-Dual [1] (setting [3]) it was 0.841; in the assay with RAW-Dual [1] (setting [4]), 1.4; with RAW-Dual [1] (setting [5]), 1.57.

Regarding `COc1cc2c(OC3OC(CO)C4OC(C)(C)OC4C3O)c3c(c(-c4ccc5c(c4)OCO5)c2cc1OC)C(=O)OC3` (configuration not stated), the “NF-kB SEAP reporter activity” value in the assay on RAW-Dual [2] (agonist: Imiquimod (TLR7) […]) worked out at 0.364; in the assay on RAW-Dual [2] (agonist: MPLA (TLR4) […]), 2.28.

As for `COc1cc2c(OC3OC(CO)C4OC(C)(C)OC4C3O)c3c(c(-c4ccc5c(c4)OCO5)c2cc1OC)C(=O)OC3` (configuration not stated) (library stock concentration (final ~1000-fold dilution): 10 mM), the “NF-kB SEAP reporter activity” value with RAW-Dual [1] (agonist: LPS (TLR4) 0.1 ug/mL) turned out to be 2.9; in the assay on RAW-Dual [1] (setting [3]), 0.644; in the assay with RAW-Dual [1] (setting [4]), 1.95; in the assay on RAW-Dual [1] (setting [5]) it was 3.92.

As for `COc1cc(/C=C/CO)cc(OC)c1OC1OC(CO)C(O)C(O)C1O` (configuration not stated) (library stock concentration (final ~1000-fold dilution): 10 mM), the “NF-kB SEAP reporter activity” value in the assay on RAW-Dual [1] (agonist: LPS (TLR4) 0.1 ug/mL) was determined as 1.08; in the assay on RAW-Dual [1] (setting [3]), 1.01; in the assay with RAW-Dual [1] (setting [4]) it was 1.11; in the assay on RAW-Dual [1] (setting [5]), 1.15.

Consider `COc1cc(-c2oc3cc(O)cc(O)c3c(=O)c2OC2OC(CO)C(O)C(O)C2OC2OC(C)C(O)C(O)C2O)ccc1O` (configuration not stated) (library stock concentration (final ~1000-fold dilution): 10 mM), for which the “NF-kB SEAP reporter activity” value worked out at 1.2 in the assay with RAW-Dual [1] (agonist: LPS (TLR4) 0.1 ug/mL), 0.987 with RAW-Dual [1] (setting [3]), 1.01 with RAW-Dual [1] (setting [4]) and 0.949 with RAW-Dual [1] (setting [5]).

On to `COc1cc(-c2oc3cc(O)cc(O)c3c(=O)c2OC2OC(CO)C(O)C(O)C2OC2OC(C)C(O)C(O)C2O)ccc1O` (configuration not stated), for which the “NF-kB SEAP reporter activity” value in the assay on RAW-Dual [2] (agonist: Imiquimod (TLR7) […]) amounted to 0.928; in the assay on RAW-Dual [2] (agonist: MPLA (TLR4) […]), 1.05.

Take `COc1cc(/C=C/CO)cc(OC)c1OC1OC(CO)C(O)C(O)C1O` (configuration not stated): the results for the “NF-kB SEAP reporter activity” value in the assay on RAW-Dual [2] (agonist: Imiquimod (TLR7) […]) and with RAW-Dual [2] (agonist: MPLA (TLR4) […]) were 1.03 and 1.08, respectively.

Consider `CC(NC(CCc1ccccc1)C(=O)O)C(=O)N1CCCC1C(=O)O.O.O` (configuration not stated) (library stock concentration (final ~1000-fold dilution): 10 mM), for which the “NF-kB SEAP reporter activity” value in the assay with RAW-Dual [1] (agonist: LPS (TLR4) 0.1 ug/mL) came out at 0.977; in the assay with RAW-Dual [1] (setting [3]), 1.07; in the assay with RAW-Dual [1] (setting [4]), 1.14; in the assay on RAW-Dual [1] (setting [5]), 1.09.

As to `CC(NC(CCc1ccccc1)C(=O)O)C(=O)N1CCCC1C(=O)O.O.O` (configuration not stated), the “NF-kB SEAP reporter activity” value stood at 0.942 with RAW-Dual [2] (agonist: Imiquimod (TLR7) […]) and 1.12 with RAW-Dual [2] (agonist: MPLA (TLR4) […]).

In the case of `COc1cc(C(N)=O)nc(-c2cccc(C#C[C@]3(O)CCN(C)C3=O)c2)c1` (library stock concentration (final ~1000-fold dilution): 10 mM), the “NF-kB SEAP reporter activity” value turned out to be 1.39 in the assay on RAW-Dual [1] (agonist: LPS (TLR4) 0.1 ug/mL), 0.529 with RAW-Dual [1] (setting [3]), 0.699 in the assay on RAW-Dual [1] (setting [4]) and 0.966 in the assay with RAW-Dual [1] (setting [5]).

For `COc1cc(C(N)=O)nc(-c2cccc(C#C[C@]3(O)CCN(C)C3=O)c2)c1`, the figures for the “NF-kB SEAP reporter activity” value with RAW-Dual [2] (agonist: Imiquimod (TLR7) […]) and with RAW-Dual [2] (agonist: MPLA (TLR4) […]) were 0.839 and 0.915, respectively.

For `Cc1noc(C)c1-c1ccc(-c2cc(C(N)=O)c(NC(N)=O)s2)c(OC2CCNC2)c1` (configuration not stated), the “NF-kB SEAP reporter activity” value in the assay with RAW-Dual [2] (agonist: Imiquimod (TLR7) […]) turned out to be 0.654 ± 0.054; in the assay with RAW-Dual [2] (agonist: MPLA (TLR4) […]) it was 0.683 ± 0.15.

For `Cc1noc(C)c1-c1ccc(-c2cc(C(N)=O)c(NC(N)=O)s2)c(OC2CCNC2)c1` (configuration not stated) (library stock concentration (final ~1000-fold dilution): 10 mM), the “NF-kB SEAP reporter activity” value stood at 0.567 ± 0.07 in the assay on RAW-Dual [1] (agonist: LPS (TLR4) 0.1 ug/mL), 0.449 ± 0.019 in the assay on RAW-Dual [1] (setting [3]), 0.275 ± 0.0078 in the assay with RAW-Dual [1] (setting [4]) and 0.392 ± 0.058 with RAW-Dual [1] (setting [5]).

With `CCN(C(=O)c1c(O)n(C)c2cccc(Cl)c2c1=O)c1ccccc1`, the “NF-kB SEAP reporter activity” value in the assay with RAW-Dual [2] (agonist: Imiquimod (TLR7) […]) is 0.913; in the assay on RAW-Dual [2] (agonist: MPLA (TLR4) […]), 0.993.

On to `CCN(C(=O)c1c(O)n(C)c2cccc(Cl)c2c1=O)c1ccccc1` (library stock concentration (final ~1000-fold dilution): 10 mM), for which the “NF-kB SEAP reporter activity” value is 1.08 in the assay on RAW-Dual [1] (agonist: LPS (TLR4) 0.1 ug/mL), 1.06 in the assay with RAW-Dual [1] (setting [3]), 1.01 in the assay with RAW-Dual [1] (setting [4]) and 1 with RAW-Dual [1] (setting [5]).
